Where “and” joins values, the source holds several entries; their conditions need not be identical. Identical values can stand only once. Inconclusive results are not listed. Entries that show only a call come without a potency. Some structures have more than one record in an assay (separate samples or runs), and their calls can disagree. Calls of active or inactive are those of the source. Unless noted, calls follow the shape of the dose curve; as a rule, active = well fitted curve in the direction sought with a large enough effect in the repeat runs; inconclusive = weak or mixed curves; inactive = no such curve, though single readings can be large; an effect the other way counts as inactive or inconclusive.
Key:
[1] = qHTS assay to test for compound auto fluorescence at 535 nm (green) in HEK293 cells (AID 720680)
[2] = qHTS assay to test for compound auto fluorescence at 460 nm (blue) in HEK293 cell free culture (AID 720681)
How it was run: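 Blue fluorescence (Ex 405/Em 460 nm, triamterene-equivalent) was read immediately after pin transfer of compound or DMSO into medium (DMEM, 10% FBS) without cells.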

[3] = qHTS assay to test for compound auto fluorescence at 535 nm (green) in HEK293 cell free culture (AID 720682)
How it was run: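 Using fluorescein as calibrant, autofluorescence was quantified at 485/535 nm in cell-free DMEM containing 10% FBS after pintool addition of compound or vehicle.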

[4] = qHTS assay to test for compound auto fluorescence at 590 nm (red) in HEK293 cell free culture (AID 720683)
How it was run: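 Red-channel autofluorescence of compounds in culture medium (DMEM, 10% FBS), no cells, measured at 540/590 nm. Rose Bengal sodium is the reference fluorophore for equivalence.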

[5] = qHTS assay to test for compound auto fluorescence at 590 nm (red) in HepG2 cell free culture (AID 720684)
How it was run: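 No cells present: MEM + 10% FBS only. Compound pinned in, red label read (540/590 nm). Activity = fluorescence equivalent to Rose Bengal sodium.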

[6] = qHTS assay to test for compound auto fluorescence at 460 nm (blue) in HepG2 cell free culture (AID 720685)
How it was run: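 Cell-free plates of MEM plus 10% FBS received 23 nL compound or DMSO vehicle; blue-channel (405/460 nm) intensity scored against triamterene as reference fluorophore.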

[7] = qHTS assay to test for compound auto fluorescence at 535 nm (green) in HepG2 cell free culture (AID 720686)
[8] = qHTS assay to test for compound auto fluorescence at 460 nm (blue) in HepG2 cells (AID 720687)
How it was run: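 Blue-channel autofluorescence (Ex/Em 405/460 nm, triamterene-equivalent) was measured after 1 hr compound exposure at 37 C, 5% CO2. Cells were HepG2, plated overnight at 37 C in MEM plus 10% FBS.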

[9] = qHTS assay to identify small molecule antagonists of the glucocorticoid receptor (GR) signaling pathway - cell viability counter screen (AID 720693); also: nearly all actives have a fitted effect of over 55% in size; also: potency is read from the fitted curve at half-maximal effect
[10] = qHTS assay for identifying genotoxic compounds that show differential cytotoxicity against isogenic chicken DT40 cell lines with known DNA damage response pathways - Rev3 mutant cell line (AID 743014); also: nearly all actives have a fitted effect of over 55% in size; also: potency is read from the fitted curve at half-maximal effect
[11] = qHTS assay for identifying genotoxic compounds that show differential cytotoxicity against isogenic chicken DT40 cell lines with known DNA damage response pathways - Rad54/Ku70 mutant cell line (AID 743015); also: nearly all actives have a fitted effect of over 60% in size; also: potency is read from the fitted curve at half-maximal effect
[12] = qHTS assay to identify small molecule antagonists of the androgen receptor (AR) signaling pathway - cell viability counter screen (AID 743033; also: nearly all actives have a fitted effect of over 45% in size; also: potency is read from the fitted curve at half-maximal effect)
[13] = qHTS assay to identify small molecule antagonists of the androgen receptor (AR) signaling pathway using the MDA cell line - cell viability counter screen (AID 743041; also: nearly all actives have a fitted effect of over 45% in size; also: potency is read from the fitted curve at half-maximal effect)
How it was run: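 Using the breast carcinoma line MDA-kb2 AR-luc, test chemicals were co-incubated with R1881 for 16 h; CellTiter-Fluor reagent, added at 15.5 h, provided a fluorescence measure of live cells.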

[14] = biological target: Androgen receptor (Homo sapiens) (UniProt P10275); assay: qHTS assay to identify small molecule antagonists of the androgen receptor (AR) signaling pathway (AID 743035; active = well fitted inhibition curve with a large enough effect in the signal ratio in the repeat runs, not every such curve was filed as active; the % refers to the signal ratio)
How it was run: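 Reporter HEK293 cells were exposed to compounds and R1881 overnight (16 h, 37C); beta-lactamase activity was then quantified by FRET fluorescence.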

[15] = biological target: Androgen receptor (Homo sapiens) (UniProt P10275); assay: qHTS assay to identify small molecule agonists of the androgen receptor (AR) signaling pathway (AID 743036; active = well fitted activation curve with a large enough effect in the signal ratio in the repeat runs, with a control signal flat, not every such curve was filed as active; the % refers to the signal ratio)
How it was run: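 In this Tox21 qHTS, 2,000 HEK293 AR-bla cells per well were incubated with compounds for 16 h at 37C and 5% CO2. Fluorescence intensity was recorded 2 h after adding LiveBLAzer B/G FRET substrate at room temperature.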

[16] = biological target: Androgen receptor (Homo sapiens) (UniProt P10275); assay: qHTS assay to identify small molecule agonists of the androgen receptor (AR) signaling pathway using the MDA cell line (AID 743040; also: nearly all actives have a fitted effect of over 20% in size)
How it was run: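 Stable MMTV-luciferase reporter in MDA-kb2 cells; note the promoter carries GR as well as AR response elements. 16 h compound treatment, 37C, 0% CO2; ONE-Glo luminescence endpoint.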

[17] = biological target: Androgen receptor (Homo sapiens) (UniProt P10275); assay: qHTS assay to identify small molecule antagonists of the androgen receptor (AR) signaling pathway using the MDA cell line (AID 743042; also: nearly all actives have a fitted effect of over 55% in size; also: potency is read from the fitted curve at half-maximal effect)
How it was run: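 Antagonist mode: compounds plus R1881 agonist added to MDA-kb2 AR-luc cells, incubated 16 h at 37C. Luciferase reporter luminescence quantified, with multiplexed CellTiter-Fluor readout for cell viability.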

[18] = biological target: Glucocorticoid receptor (Homo sapiens) (UniProt P04150); assay: qHTS assay to identify small molecule agonists of the glucocorticoid receptor (GR) signaling pathway (AID 720691; active = well fitted activation curve with a large enough effect in the signal ratio in the repeat runs, not every such curve was filed as active; the % refers to the signal ratio); conditions: GR-bla HeLa, beta-lactamase reporter ratio, 18 h; activation: at 62.4 µM (top of the series)
How it was run: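 Compounds in DMSO, alongside positive controls, were added to GR-bla HeLa reporter cells and incubated 18 h at 37 C; GRE-driven beta-lactamase was detected by fluorescence after 2 h with FRET substrate at room temperature.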

[19] = biological target: Glucocorticoid receptor (Homo sapiens) (UniProt P04150); assay: qHTS assay to identify small molecule antagonists of the glucocorticoid receptor (GR) signaling pathway (AID 720692; active = well fitted inhibition curve with a large enough effect in the signal ratio in the repeat runs, not every such curve was filed as active; the % refers to the signal ratio)
How it was run: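 In a 1536-well cell format, compounds were added 4 h after seeding GR-bla HeLa cells, together with dexamethasone at 5 nM final; reporter activity was measured by FRET-substrate fluorescence following 18 h at 37 C.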

[20] = qHTS assay for identifying genotoxic compounds that show differential cytotoxicity against isogenic chicken DT40 cell lines with known DNA damage response pathways - wild type cell line (AID 743012); also: nearly all actives have a fitted effect of over 60% in size; also: potency is read from the fitted curve at half-maximal effect
How it was run: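 Viability of DNA repair-proficient chicken DT40 cells was assessed by CellTiter-Glo luminescence following 40 h compound exposure at 37 C/5% CO2.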

Androgen receptor (Homo sapiens), sequence (P10275 whole entry, looked up): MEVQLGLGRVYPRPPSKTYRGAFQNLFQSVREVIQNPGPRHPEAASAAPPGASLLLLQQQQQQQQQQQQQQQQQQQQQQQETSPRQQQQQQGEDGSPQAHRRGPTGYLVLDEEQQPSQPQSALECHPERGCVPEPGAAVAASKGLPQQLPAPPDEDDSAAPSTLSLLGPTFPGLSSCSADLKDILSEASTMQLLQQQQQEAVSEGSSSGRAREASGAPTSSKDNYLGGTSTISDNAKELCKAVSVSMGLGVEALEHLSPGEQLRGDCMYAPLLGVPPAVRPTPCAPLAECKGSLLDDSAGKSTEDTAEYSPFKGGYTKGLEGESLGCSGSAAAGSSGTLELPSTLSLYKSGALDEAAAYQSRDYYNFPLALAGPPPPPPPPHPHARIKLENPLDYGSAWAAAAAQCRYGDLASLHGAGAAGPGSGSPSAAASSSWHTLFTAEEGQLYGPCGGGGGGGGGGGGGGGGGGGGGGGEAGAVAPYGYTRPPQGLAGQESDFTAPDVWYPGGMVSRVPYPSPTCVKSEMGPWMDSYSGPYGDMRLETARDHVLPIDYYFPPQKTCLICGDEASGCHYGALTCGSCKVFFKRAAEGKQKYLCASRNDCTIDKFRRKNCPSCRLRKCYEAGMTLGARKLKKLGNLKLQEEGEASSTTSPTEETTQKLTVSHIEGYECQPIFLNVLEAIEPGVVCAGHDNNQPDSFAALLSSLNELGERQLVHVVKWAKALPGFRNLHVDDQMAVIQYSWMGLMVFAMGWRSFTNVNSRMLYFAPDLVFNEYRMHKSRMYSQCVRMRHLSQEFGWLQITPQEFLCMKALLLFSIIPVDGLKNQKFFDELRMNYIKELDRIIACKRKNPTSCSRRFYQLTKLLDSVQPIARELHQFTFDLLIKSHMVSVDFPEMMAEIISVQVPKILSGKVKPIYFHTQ
Glucocorticoid receptor (Homo sapiens), sequence (P04150 whole entry, looked up): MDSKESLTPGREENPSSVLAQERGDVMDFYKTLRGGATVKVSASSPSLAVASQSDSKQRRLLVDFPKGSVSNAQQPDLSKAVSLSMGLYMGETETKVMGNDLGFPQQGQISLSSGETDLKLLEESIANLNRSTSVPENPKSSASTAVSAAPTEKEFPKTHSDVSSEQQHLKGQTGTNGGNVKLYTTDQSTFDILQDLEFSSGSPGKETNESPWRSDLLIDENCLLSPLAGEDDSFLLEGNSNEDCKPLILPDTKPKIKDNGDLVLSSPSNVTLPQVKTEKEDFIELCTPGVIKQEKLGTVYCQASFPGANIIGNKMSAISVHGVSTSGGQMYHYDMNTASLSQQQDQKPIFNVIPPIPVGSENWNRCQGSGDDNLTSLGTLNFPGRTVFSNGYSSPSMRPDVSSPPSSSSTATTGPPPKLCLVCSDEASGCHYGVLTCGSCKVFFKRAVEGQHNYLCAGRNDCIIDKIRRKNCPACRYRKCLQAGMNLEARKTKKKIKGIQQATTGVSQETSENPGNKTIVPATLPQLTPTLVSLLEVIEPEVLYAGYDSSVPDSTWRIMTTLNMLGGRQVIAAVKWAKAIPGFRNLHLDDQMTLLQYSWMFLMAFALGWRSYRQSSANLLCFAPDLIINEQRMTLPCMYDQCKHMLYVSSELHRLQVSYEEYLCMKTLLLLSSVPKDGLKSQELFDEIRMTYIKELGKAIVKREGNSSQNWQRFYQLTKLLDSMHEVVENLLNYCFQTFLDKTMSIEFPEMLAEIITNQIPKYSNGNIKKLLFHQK

Row | SMILES | outcome [1] | Potency [2] | outcome [3] | outcome [4] | outcome [5] | Potency [6] | Potency [7] | Potency [8] | Potency [9] | Potency [10] | Potency [11] | Potency [12] | Potency [13] | Potency [14] | outcome [15] | outcome [16] | Potency [17] | Potency [18] | Potency [19] | Potency [20]
1 | O=C(N[C@@H]1N=C(c2ccccc2F)c2cccc3c2N(CC3)C1=O)c1cc2ccccc2[nH]1 | inactive | inactive | inactive | inactive | inactive | inactive | inactive | inactive | inactive | inactive | 21.1 µM (active) | inactive | inactive | – | – | – | – | – | – | –
2 | BrCC(Br)(Br)Br | inactive | inactive | inactive | inactive | inactive | inactive | inactive | inactive | inactive | – | – | inactive | inactive | inactive | inactive | inactive | inactive | – | – | –
3 | CCC1(CC)C(=O)N=C(O)NC1=O | inactive | inactive | inactive | inactive | inactive | inactive | – | inactive | inactive | inactive | inactive | inactive | – | – | – | – | – | inactive | inactive | inactive
4 | CCCCCCCCCCCCCCn1cc[n+](C)c1 | inactive | inactive | inactive | inactive | inactive | inactive | inactive | inactive | – | 109 nM (active) and 152 nM (active) and inactive | 122 nM (active) and 135 nM (active) and inactive | 6.93 µM (active) and 24.3 µM (active) and inactive | – | – | – | – | – | – | – | 217 nM (active) and 241 nM (active) and inactive
5 | O=c1c2ccccc2c(=O)c2c1cc(Cl)c1[nH]c3c([nH]c12)c(Cl)cc1c(=O)c2ccccc2c(=O)c13 | inactive | inactive | inactive | inactive | inactive | inactive | inactive | – | inactive | inactive | inactive | inactive | – | – | – | – | – | inactive | inactive | inactive
6 | ClC(Cl)C(Cl)(Cl)Cl | inactive | inactive | inactive | inactive | inactive | inactive | inactive | – | inactive | – | inactive | inactive | inactive | – | – | – | – | inactive | inactive | inactive
7 | O=[N+]([O-])c1ccc(CCl)cc1 | inactive | inactive | inactive | inactive | inactive | inactive | inactive | – | inactive | inactive | inactive | inactive | inactive | – | – | – | – | inactive | inactive | inactive
8 | CN/C(=N\[N+](=O)[O-])NCc1cnc(Cl)s1 | inactive | inactive | inactive | inactive | inactive | inactive | inactive | – | inactive | – | inactive | inactive | inactive | – | – | – | – | – | – | inactive
9 | O=[N+]([O-])[O-].[Tl+] | inactive | inactive | inactive | inactive | inactive | inactive | inactive | – | inactive | – | 1.09 µM (active) | – | inactive | – | – | – | – | inactive | – | 1.55 µM (active)
10 | CCN1CCC2(CC1)COc1cc3c(cc12)N(C(=O)c1ccc(-c2ccc(-c4nnc(C)o4)cc2C)cc1)CC3 | inactive | inactive | inactive | inactive | inactive | inactive | inactive | – | – | 1.42 µM (active) | 1 µM (active) | 6.38 µM (active) | – | – | – | inactive | 63.3 µM (active) | – | – | 1.26 µM (active)
11 | COCCC#N | inactive | inactive | inactive | inactive | inactive | inactive | – | inactive | inactive | inactive | inactive | inactive | – | – | – | – | – | inactive | inactive | inactive
12 | CC[C@H](C)[C@H]1O[C@]2(C=C[C@@H]1C)C[C@@H]1C[C@@H](C/C=C(\C)[C@@H](O[C@H]3C[C@H](OC)[C@@H](O[C@H]4C[C@H](OC)[C@@H](NC)[C@H](C)O4)[C@H](C)O3)[C@@H](C)/C=C/C=C3\CO[C@@H]4[C@H](O)C(C)=C[C@@H](C(=O)O1)[C@]34O)O2 | inactive | inactive | inactive | inactive | inactive | inactive | inactive | – | 12.3 µM (active) | 0.686 µM (active) | 0.864 µM (active) | 2.19 µM (active) | 21.7 µM (active) | – | – | – | – | – | – | 0.686 µM (active)
13 | O=C(NC(=O)c1c(F)cccc1F)Nc1ccc(Oc2ccc(C(F)(F)F)cc2Cl)cc1F | inactive | inactive | inactive | inactive | inactive | inactive | inactive | – | inactive | 21.7 µM (active) | 3.86 µM (active) | – | – | – | – | – | – | – | – | 4.33 µM (active)
14 | CN(C)CCc1c[nH]c2ccccc12 | inactive | inactive | inactive | inactive | inactive | inactive | inactive | – | inactive | inactive | inactive | inactive | inactive | – | – | – | – | inactive | inactive | –
15 | COC(=O)c1ccccc1S(=O)(=O)NC(=O)Nc1nc(C)nc(OC)n1 | inactive | inactive | inactive | inactive | inactive | inactive | inactive | – | inactive | – | inactive | inactive | – | – | – | – | – | – | – | inactive
16 | COC(=O)N(OC)c1ccccc1COc1ccn(-c2ccc(Cl)cc2)n1 | inactive | inactive | inactive | inactive | inactive | inactive | inactive | inactive | – | 0.243 µM (active) | 0.217 µM (active) | 0.871 µM (active) | – | – | – | – | – | – | – | 0.193 µM (active)

— PubChem BioAssay (Tox21)
